mHTT CaM bind = mHTT-calmodulin interaction abrogation; AlphaScreen His-mHTT/GST-CaM binding, luminescence; inhibition, % at 15 µM; 190,000 compounds, 3.6% hits;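 further: 0% = both proteins with DMSO and 100% = one protein alone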
Target sequence (P42858 whole entry, looked up, stated change not applied): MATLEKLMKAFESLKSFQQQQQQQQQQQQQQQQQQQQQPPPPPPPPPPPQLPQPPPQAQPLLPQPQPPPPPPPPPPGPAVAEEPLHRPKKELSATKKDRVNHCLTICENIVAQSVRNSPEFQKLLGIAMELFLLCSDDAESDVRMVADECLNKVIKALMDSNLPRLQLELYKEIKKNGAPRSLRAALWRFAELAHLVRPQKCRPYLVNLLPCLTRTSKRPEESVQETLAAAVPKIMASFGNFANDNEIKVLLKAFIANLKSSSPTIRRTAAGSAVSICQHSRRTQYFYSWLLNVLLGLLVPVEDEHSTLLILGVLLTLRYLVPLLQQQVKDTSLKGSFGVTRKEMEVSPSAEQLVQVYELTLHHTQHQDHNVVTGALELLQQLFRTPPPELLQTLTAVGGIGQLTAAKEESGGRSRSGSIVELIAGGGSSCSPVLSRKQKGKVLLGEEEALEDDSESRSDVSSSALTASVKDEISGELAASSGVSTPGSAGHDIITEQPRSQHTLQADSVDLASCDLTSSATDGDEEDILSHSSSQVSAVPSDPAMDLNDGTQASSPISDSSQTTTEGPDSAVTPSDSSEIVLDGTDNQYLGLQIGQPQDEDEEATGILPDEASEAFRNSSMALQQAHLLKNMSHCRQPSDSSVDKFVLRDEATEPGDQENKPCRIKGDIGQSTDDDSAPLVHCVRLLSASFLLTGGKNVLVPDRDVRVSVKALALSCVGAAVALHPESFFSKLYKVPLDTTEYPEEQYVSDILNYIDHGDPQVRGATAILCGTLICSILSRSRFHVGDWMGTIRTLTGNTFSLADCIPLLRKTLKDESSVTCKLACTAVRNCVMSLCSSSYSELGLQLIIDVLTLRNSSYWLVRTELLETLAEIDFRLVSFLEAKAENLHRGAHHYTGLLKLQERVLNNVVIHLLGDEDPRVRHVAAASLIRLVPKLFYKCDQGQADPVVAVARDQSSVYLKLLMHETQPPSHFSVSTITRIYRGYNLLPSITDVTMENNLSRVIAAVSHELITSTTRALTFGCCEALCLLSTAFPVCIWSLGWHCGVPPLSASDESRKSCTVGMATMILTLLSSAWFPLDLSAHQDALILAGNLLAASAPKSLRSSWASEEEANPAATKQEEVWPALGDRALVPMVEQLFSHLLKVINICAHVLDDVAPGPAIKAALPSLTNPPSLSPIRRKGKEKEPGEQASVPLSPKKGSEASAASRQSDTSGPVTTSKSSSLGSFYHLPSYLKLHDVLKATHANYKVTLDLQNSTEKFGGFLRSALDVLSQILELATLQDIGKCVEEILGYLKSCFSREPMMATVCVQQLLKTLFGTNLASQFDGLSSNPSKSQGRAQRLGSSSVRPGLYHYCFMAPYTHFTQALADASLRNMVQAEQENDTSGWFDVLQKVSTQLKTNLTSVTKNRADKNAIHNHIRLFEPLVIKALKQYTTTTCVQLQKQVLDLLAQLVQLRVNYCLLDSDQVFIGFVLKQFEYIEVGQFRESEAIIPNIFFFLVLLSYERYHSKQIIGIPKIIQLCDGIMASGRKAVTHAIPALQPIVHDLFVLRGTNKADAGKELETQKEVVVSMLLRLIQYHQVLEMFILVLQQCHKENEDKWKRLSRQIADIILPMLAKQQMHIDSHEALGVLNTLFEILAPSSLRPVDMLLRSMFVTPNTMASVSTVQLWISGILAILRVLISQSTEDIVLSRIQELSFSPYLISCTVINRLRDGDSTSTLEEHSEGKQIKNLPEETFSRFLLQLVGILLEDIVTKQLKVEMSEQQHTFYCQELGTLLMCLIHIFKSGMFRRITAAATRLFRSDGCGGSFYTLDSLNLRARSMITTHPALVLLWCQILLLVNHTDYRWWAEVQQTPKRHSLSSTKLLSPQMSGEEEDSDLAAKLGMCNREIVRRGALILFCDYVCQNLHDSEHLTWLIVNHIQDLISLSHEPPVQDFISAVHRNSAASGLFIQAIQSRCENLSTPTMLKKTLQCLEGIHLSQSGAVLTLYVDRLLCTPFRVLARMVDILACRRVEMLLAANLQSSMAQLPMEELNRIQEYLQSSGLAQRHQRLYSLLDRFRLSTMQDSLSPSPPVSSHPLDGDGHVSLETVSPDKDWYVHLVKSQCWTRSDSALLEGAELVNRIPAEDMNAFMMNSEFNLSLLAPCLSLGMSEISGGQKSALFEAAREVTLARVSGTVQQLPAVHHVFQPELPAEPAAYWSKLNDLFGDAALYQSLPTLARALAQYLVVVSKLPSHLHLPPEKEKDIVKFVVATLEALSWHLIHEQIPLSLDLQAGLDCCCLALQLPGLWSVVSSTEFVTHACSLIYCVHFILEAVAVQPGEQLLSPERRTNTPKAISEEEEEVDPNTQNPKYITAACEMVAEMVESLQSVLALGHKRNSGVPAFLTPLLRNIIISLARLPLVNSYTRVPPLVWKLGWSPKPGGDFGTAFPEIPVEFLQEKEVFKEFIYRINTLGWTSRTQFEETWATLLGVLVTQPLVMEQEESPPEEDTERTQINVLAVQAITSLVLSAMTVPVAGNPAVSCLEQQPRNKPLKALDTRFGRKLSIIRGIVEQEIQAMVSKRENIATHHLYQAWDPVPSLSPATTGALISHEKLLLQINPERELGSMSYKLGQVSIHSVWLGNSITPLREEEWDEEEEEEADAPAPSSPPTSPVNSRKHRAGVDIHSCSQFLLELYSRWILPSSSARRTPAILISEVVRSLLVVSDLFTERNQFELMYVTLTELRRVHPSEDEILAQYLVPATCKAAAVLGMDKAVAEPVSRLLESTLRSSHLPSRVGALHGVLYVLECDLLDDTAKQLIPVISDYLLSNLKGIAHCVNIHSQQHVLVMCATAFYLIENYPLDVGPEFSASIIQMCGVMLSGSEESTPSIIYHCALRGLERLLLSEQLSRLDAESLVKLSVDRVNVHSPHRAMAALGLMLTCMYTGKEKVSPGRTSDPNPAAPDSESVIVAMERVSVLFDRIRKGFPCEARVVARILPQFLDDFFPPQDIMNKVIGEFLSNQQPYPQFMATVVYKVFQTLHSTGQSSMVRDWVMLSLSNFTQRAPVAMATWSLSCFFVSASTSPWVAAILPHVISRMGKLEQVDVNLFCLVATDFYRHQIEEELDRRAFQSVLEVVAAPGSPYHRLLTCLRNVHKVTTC
Pf apPOL block = Pf-apPOL DNA polymerase inhibition; AID 1794808; inhibition, % at 10 µM; Recombinant Pf-apPOL, molecular beacon fluorescence, 1.5 h; 210,000 compounds, 0.25% hits
* hit, by the source's call; i = inactive; x = not tested or not shown. The entries come from a sample that favours hits as a whole. No stated cut-off is given here; in the data, active means inhibition above about 50%; inactive means the rest.

SMILES | mHTT CaM bind | Pf apPOL block
CC1C(=O)C(C)C(c2ccc(F)cc2)NC1c1ccc(F)cc1 (stereo not drawn) | -21 | -101
Cc1ccc(Cl)cc1N1CCN(C(=O)C2(S(=O)(=O)c3ccc(Cl)cc3)CC2)CC1 | 92* | 1
Cc1ccc(-c2csc(/C(C#N)=C/c3ccco3)n2)cc1 | -10 | 53*
COc1ccc(Nc2cc(-n3nc(C)cc3C)ncn2)cc1 | -1 | 1
COc1ccc(OC)c(C=C2SC(=S)N(C(C)C(=O)O)C2=O)c1 (stereo not drawn) | 15 | -13
O=C1c2ccccc2-c2onc3c(N4CCOCC4)cc(Nc4cccc(F)c4)c1c23 | -6 | -1
COc1cccc(/C=C2/C(=O)N(c3cccc(Cl)c3)N=C2C)c1 | 96* | -3
CC(C)(O)C#Cc1ccc(N2C(c3ccsc3)=Cc3ccc(F)cc3C2c2c[nH]c3ccc(C#N)cc23)cc1 (stereo not drawn) | -7 | -4
CC1=NN(C(=O)c2ccccc2F)C(O)(c2ccc(Cl)cc2)C1 (stereo not drawn) | 11 | -2
Cc1ccccc1CC(=O)Nc1nnc(C2CC(=O)N(c3ccc(Cl)cc3)C2)o1 (stereo not drawn) | 88* | -4
Nc1ccccc1S(=O)(=O)Nc1cccc2cccnc12 | 100* | -19
CCCCC(=O)NC(c1ccc(N(CC)CC)cc1)c1ccc2cccnc2c1O (stereo not drawn) | 98* | -13
Cc1c(Cl)ccc2c1=NC(=O)C=2c1sc(Nc2ccc(Br)cc2)nc1O | 10 | 4
Cc1ccc(F)c(NC(=O)C2CCCCC2C(=O)O)c1 (stereo not drawn) | -1 | -8
COc1ccc(OC)c(N(CC(=O)NCC2CCCO2)S(C)(=O)=O)c1 (stereo not drawn) | 2 | -4
NC(=O)NNC(=O)NNC(N)=O | x | 4
COc1ccc(C(=O)Nc2ccc(Cl)c(Cl)c2)cc1 | -15 | 9
COc1ccc(/C=C/c2ccc3cccc(O)c3n2)cc1C | 20 | -6
O=C(NCc1ccccc1)c1cccc(N2CCNC(c3ccccc3)C2)n1 (stereo not drawn) | 22 | -23
COc1cc(Nc2ncc3c(n2)CCN(Cc2cccc(OC)c2OC)C3)cc(OC)c1 | 30 | -6
CSc1ccc(N2CC(c3nnc(NC(=O)c4cccc(C)c4)o3)CC2=O)cc1 (stereo not drawn) | 3 | -4
Cc1cccc(CN(CC(=O)NCc2ccncc2)S(=O)(=O)c2ccc(Cl)cc2)c1 | 15 | -5
CC1=NN(c2ccccc2)C(=O)/C1=C/c1ccc(Br)s1 | 46 | 2
CCCOc1ccc(C(=O)Nc2ccccc2[N+](=O)[O-])cc1 | 29 | -9
CCOC(=O)N1CCN(Cc2c(F)cccc2Cl)CC1 | -5 | -2
SMILES | mHTT CaM bind | Pf apPOL block
COc1cc2oc(-c3ccccc3)cc(=O)c2c(O)c1CN(C)C | 100* | 27
CSc1ccc(CNC(=O)C2CCCN(c3ccc(N4CCOCC4)nn3)C2)cc1 (stereo not drawn) | 13 | -10
CCSc1nc2c(c(=O)n(Cc3ccccc3Cl)c(=O)n2C)n1C | 4 | 10
COc1ccccc1N1CCN(C(=O)CC(c2ccccc2)c2ccccc2)CC1 | 76* | 2
Cc1ccc(-c2cc(-c3ccc(F)cc3)c(C#N)c(N)n2)o1 | 88* | -4
Cc1ccc(Cl)cc1N1C=C(C#N)S(=O)(=O)c2ccccc21 | -7 | -2
COc1cc(C(=O)O/N=C2/C=C(C(C)C)C(=O)C=C2C)cc(OC)c1OC | i | -4
COc1ccc2c(c1)OCC/C2=N\OC(=O)c1cccc(F)c1 | i | -2
Cc1nc2cc(-c3noc(-c4nccc5ccccc45)n3)ccc2o1 | -12 | 5
Cc1cccc(N2CCN(C(=O)/C=C3\Sc4ccccc4NC3=O)CC2C)c1 (stereo not drawn) | 28 | 4
CCc1ccc2c(c1)C(=O)C(=O)N2 | 21 | -4
Cc1cccc(N2CCN(Cc3ccc(-c4ccccc4[N+](=O)[O-])o3)CC2)c1C | 59* | 3
CC(=O)Nc1ccc2c(c1)C1C=CCC1C(c1ccccc1[N+](=O)[O-])N2 (stereo not drawn) | 65* | 6
CC1(c2ccccc2)CC(C)(C)N2C(=O)C(=O)c3cccc1c32 (stereo not drawn) | 80* | 10
O=C(NC1CCCCC1)c1ccc2c3c(onc13)-c1ccccc1C2=O | 42 | 2
O=C(c1ccsc1)N1CCCC(c2ccnc(Nc3cccc(F)c3)n2)C1 (stereo not drawn) | 67* | -2
Cn1nc(C(=O)NCc2ccc(F)cc2)c2c1CCN(C(=O)CC1CCCC1)C2 | 76* | -12
O=C(c1cc2sc(Br)cc2n1CC1CCCCO1)N1CCCC1 (stereo not drawn) | 70* | -13
CC(/C=C1\SC(=S)N(CC(=O)O)C1=O)=C\c1ccccc1 | x | -2
CCOc1ccc(NC(=O)c2ccc(N)cc2)cc1 | 2 | -11
CC(C)Cc1ccc(S(=O)(=O)n2cc([N+](=O)[O-])cn2)cc1 | 100* | -3
O=C(O)COCC(=O)Nc1ccccn1 | x | -5
CC1CN(CC(O)COc2ccc(C34CC5CC(CC(C5)C3)C4)cc2)CC(C)O1 (stereo not drawn) | 18 | 0
O=C(Cc1ccccc1)N1CCc2c(nc3cc(-c4ccccc4Cl)[nH]n3c2=O)C1 | 27 | 18
Cc1ccc(C(=O)N2N=C(c3ccc(NS(C)(=O)=O)cc3)CC2c2ccco2)cc1 (stereo not drawn) | 26 | 0
SMILES | mHTT CaM bind | Pf apPOL block
Cc1ccc(C2=NC3(CCN(C)CC3)NC(c3ccccc3O)C2)cc1 (stereo not drawn) | 13 | -1
COc1ccc(Nc2nccc(C3CCCN(C(=O)C4CCC4)C3)n2)cc1 (stereo not drawn) | -13 | -4
CC(C)C(=O)N1CCc2c(nc3cc(-c4ccccc4Cl)[nH]n3c2=O)C1 | 12 | -1
CCC1CCCCN1C(=O)c1nn2c(c1Cl)NC(c1ccccc1)CC2C(F)(F)F (stereo not drawn) | 87* | -6
O=C(c1ccc(OCC2CCCN(C(=O)c3ccccc3)C2)cc1)N1CCOCC1 (stereo not drawn) | -2 | -6
COc1cccc(Nc2nc(-c3ccc(F)cc3)cs2)c1 | 59* | -1
Cc1ccc(CNC(=O)N2CCC3(CC2)Nc2cc(F)ccc2-n2cccc23)cc1 | 66* | -2
COc1cc(/C=C2\SC(=Nc3ccccc3)NC2=O)cc(OC)c1O | 74* | 12
COc1ccc(/C=C2\N=C(c3ccc(Cl)cc3)OC2=O)cc1 | 6 | -3
CCOc1ccccc1N1CCN(Cc2cc3c(cc2[N+](=O)[O-])OCO3)CC1 | 51* | -2
O=[N+]([O-])c1ccc(-c2csc(N3CCCC3)n2)cc1 | -2 | -2
CC1CCCCN1S(=O)(=O)c1ccc(C(=O)Nc2nc3c(s2)Cc2ccccc2-3)cc1 (stereo not drawn) | 21 | -5
CC(=O)c1cccc(NC(=O)c2c(C)nn3c([N+](=O)[O-])c(C)[nH][n+]23)c1 | -5 | -10
C=CS(=O)(=O)c1sc(Cl)c(N2CCOCC2)c1[N+](=O)[O-] | 60* | -3
O=C(NCC12CC3CC(CC(C3)C1)C2)N1CCOCC1 | 0 | 6
COc1cc(C(=O)n2c(C)nc3ccccc32)cc(OC)c1OC | 89* | -12
CC(=O)N1N=C(c2c(-c3ccccc3)c3cc(Cl)ccc3[nH]c2=O)CC1c1ccc(Cl)cc1 (stereo not drawn) | 100* | -6
O=C(c1c(F)c(F)c(F)c(F)c1F)N1CCN(Cc2ccccc2)CC1 | -1 | -2
CC(Nc1cc(N2CCN(S(=O)(=O)N(C)C)CC2)ccc1[N+](=O)[O-])c1ccccc1 (stereo not drawn) | 8 | 2

High-throughput results as filed in PubChem BioAssay.
